# Results filed as inconclusive are left out. Entries that show only a call come without a potency. Calls of active or inactive are those of the source. Calls come from the whole dose curve; as a rule, active = well fitted curve in the direction sought with a large enough effect in the repeat runs; inconclusive = weak or mixed curves; inactive = no such curve, though single readings can be large; an effect the other way counts as inactive or inconclusive.
# Tests used:
# [1] = qHTS RealTime-Glo MT Cell Viability Assay in HEK293 cells - 0 hour (AID 1224880); note: nearly all actives have a fitted effect of over 45% in size; note: potency is the fitted concentration of half-maximal effect
# How it was run: (§1)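 Nonlytic bioluminescent viability monitoring. HEK293 at 600 cells/well with reagent; 5 h settle; compound transfer by pintool; plates held at 37 C and read at set time points.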
# [2] = A CellTox Green Cytotoxicity Assay to monitor cytotoxicity in HEK293 cells - 32 hour (AID 1224881); note: nearly all actives have a fitted effect of over 40% in size; note: potency is the fitted concentration of half-maximal effect
# How it was run: (§2)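 Cytotoxicity was tracked continuously in HEK293 cells by a DNA-binding dye excluded from viable cells. Compounds were transferred in DMSO 5 h after seeding; fluorescence was recorded at intervals up to 40 h.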
# [3] = A CellTox Green Cytotoxicity Assay to monitor cytotoxicity in HepG2 cells - 0 hour (AID 1224882); note: nearly all actives have a fitted effect of over 35% in size
# How it was run: (§3)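 Real-time, homogeneous cytotoxicity readout: dead-cell DNA staining by CellTox Green in HepG2 monolayers, fluorescence measured at timed intervals up to 40 h of continuous compound exposure.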
# [4] = A CellTox Green Cytotoxicity Assay to monitor cytotoxicity in HepG2 cells - 32 hour (AID 1224883); note: nearly all actives have a fitted effect of over 50% in size; note: potency is the fitted concentration of half-maximal effect
# How it was run: as §3
# [5] = A CellTox Green Cytotoxicity Assay to monitor cytotoxicity in HEK293 cells - 8 hour (AID 1224884); note: nearly all actives have a fitted effect of over 35% in size; note: potency is the fitted concentration of half-maximal effect
# How it was run: as §2
# [6] = qHTS RealTime-Glo MT Cell Viability Assay in HepG2 cells - 16 hour (AID 1224885); note: nearly all actives have a fitted effect of over 50% in size
# How it was run: (§4)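 HepG2 cells (600/well) were dispensed with RealTime-Glo reagents, incubated 5 h at 37 °C, then treated with compounds in DMSO for up to 40 h. Nonlytic NanoLuc luminescence reflecting viable cells was read at each stated time point.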
# [7] = qHTS RealTime-Glo MT Cell Viability Assay in HEK293 cells - 8 hour (AID 1224887); note: nearly all actives have a fitted effect of over 50% in size; note: potency is the fitted concentration of half-maximal effect
# How it was run: as §1
# [8] = A CellTox Green Cytotoxicity Assay to monitor cytotoxicity in HEK293 cells - 16 hour (AID 1224888); note: nearly all actives have a fitted effect of over 35% in size; note: potency is the fitted concentration of half-maximal effect
# How it was run: as §2
# [9] = qHTS RealTime-Glo MT Cell Viability Assay in HepG2 cells - 0 hour (AID 1224889); note: nearly all actives have a fitted effect of over 50% in size; note: potency is the fitted concentration of half-maximal effect
# How it was run: as §4
# [10] = qHTS RealTime-Glo MT Cell Viability Assay in HEK293 cells - 24 hour (AID 1224886); note: nearly all actives have a fitted effect of over 50% in size; note: potency is the fitted concentration of half-maximal effect
# How it was run: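 HEK293 cells seeded with NanoLuc/prosubstrate reagent, rested 5 h at 37 C, then dosed and kept at 37 C up to 40 h. Nonlytic real-time luminescence from viable cells read at 0, 8, 16, 24, 32 and 40 h.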
SMILES,Potency [1],Potency [2],Potency [3],Potency [4],Potency [5],Potency [6],Potency [7],Potency [8],Potency [9],Potency [10]
CC(=O)[C@H]1CC[C@H]2[C@@H]3C[C@H](C)C4=CC(=O)CC[C@]4(C)[C@H]3[C@@H](O)C[C@]12C,1.69 µM (active),inactive,inactive,inactive,inactive,inactive,inactive,inactive,0.379 µM (active),
Cc1ccnc2ccccc12,inactive,inactive,inactive,inactive,inactive,inactive,inactive,inactive,inactive,inactive
c1ccc(COCc2ccccc2)cc1,inactive,inactive,inactive,inactive,inactive,inactive,inactive,inactive,inactive,inactive
CC(C)(C)C(=O)O,inactive,inactive,inactive,inactive,inactive,inactive,inactive,inactive,inactive,inactive
CC(C)c1nnc2ccc(-c3ocnc3-c3cc(F)ccc3F)cn12,inactive,inactive,inactive,inactive,inactive,inactive,19.5 µM (active),inactive,inactive,
C=CC(=O)NCOCC(C)C,inactive,inactive,inactive,inactive,inactive,inactive,inactive,inactive,inactive,inactive
Cc1cnc(C)c(C)n1,inactive,inactive,inactive,inactive,51.3 µM (active),inactive,inactive,,inactive,inactive
CCCCCCCCSCCO,inactive,inactive,inactive,43.6 µM (active),inactive,inactive,inactive,inactive,inactive,inactive
O=C(CCCN1CCC(O)(c2ccc(Br)cc2)CC1)c1ccc(F)cc1,inactive,inactive,inactive,26.8 µM (active),inactive,inactive,8.49 µM (active),inactive,inactive,10.7 µM (active)
C=C(C)C(=O)OCCOC(=O)CC(C)=O,inactive,inactive,inactive,inactive,inactive,inactive,inactive,inactive,inactive,inactive
CCC(=O)Oc1ccc(/C(CC)=C(\CC)c2ccc(OC(=O)CC)cc2)cc1,inactive,inactive,inactive,inactive,inactive,inactive,,inactive,inactive,21.9 µM (active)
Cc1ccc(/C=N/n2c(-c3ccccc3)csc2=S)cc1,inactive,inactive,inactive,inactive,inactive,inactive,inactive,,inactive,inactive
O=c1[nH]c2ccc(S(=O)CCN3CCC(Cc4ccc(F)cc4)CC3)cc2o1 (stereo not drawn),inactive,inactive,inactive,inactive,inactive,inactive,,inactive,,
CCCCN(CCCC)CCCOC(=O)c1ccc(N)cc1,inactive,inactive,inactive,inactive,inactive,inactive,inactive,inactive,inactive,inactive
C[N+]1(C)CCC(=C(c2ccccc2)c2ccccc2)CC1,inactive,inactive,inactive,inactive,inactive,inactive,inactive,inactive,inactive,inactive
CCC(C(=O)OCCOCCN(CC)CC)c1ccccc1 (stereo not drawn),inactive,inactive,inactive,inactive,inactive,inactive,inactive,inactive,inactive,inactive
O=C(O)c1ccc(CO)o1,inactive,inactive,inactive,inactive,inactive,inactive,inactive,inactive,inactive,inactive
C[N+](C)(C)CCOC(N)=O,inactive,inactive,inactive,inactive,inactive,inactive,inactive,inactive,inactive,inactive
CCC(C(=O)OCCN(CC)CC)c1ccccc1 (stereo not drawn),inactive,inactive,inactive,inactive,inactive,inactive,inactive,inactive,inactive,

SMILES,Potency [1],Potency [2],Potency [3],Potency [4],Potency [5],Potency [6],Potency [7],Potency [8],Potency [9],Potency [10]
CCCCC(CC)COC(=O)COc1ccc(Cl)cc1C (stereo not drawn),inactive,inactive,inactive,inactive,inactive,inactive,inactive,inactive,inactive,
CC(C)(CCl)c1ccccc1,inactive,inactive,inactive,inactive,inactive,inactive,inactive,inactive,inactive,inactive
CC(COc1ccc(C(C)(C)C)cc1)OS(=O)OCCCl (stereo not drawn),inactive,inactive,inactive,inactive,inactive,inactive,inactive,inactive,inactive,
CCC(C)=O,inactive,inactive,inactive,inactive,inactive,inactive,inactive,inactive,inactive,
CCN(CC)CCNC(=O)c1ccc(NC(C)=O)cc1,inactive,inactive,inactive,inactive,inactive,inactive,inactive,inactive,inactive,inactive
O=C(O)c1snc(Cl)c1Cl,inactive,inactive,inactive,inactive,inactive,inactive,inactive,inactive,inactive,
Cc1nc2ccccc2s1,inactive,inactive,inactive,inactive,inactive,inactive,inactive,inactive,inactive,inactive
C[Si](NC1CCCCC1)(NC1CCCCC1)NC1CCCCC1,inactive,inactive,inactive,inactive,inactive,inactive,inactive,inactive,inactive,inactive
CC1C2CC(CC2C2CCCC(O)C2)C1(C)C (stereo not drawn),inactive,49 µM (active),inactive,43.6 µM (active),43.6 µM (active),inactive,inactive,49 µM (active),inactive,inactive
Cc1ccc(Nc2nccc(N(C)c3ccc4c(C)n(C)nc4c3)n2)cc1S(N)(=O)=O,inactive,inactive,inactive,inactive,inactive,inactive,2.13 µM (active),inactive,inactive,1.51 µM (active)
Nc1ccc(S(=O)(=O)O)cc1,inactive,inactive,inactive,inactive,inactive,inactive,inactive,inactive,inactive,
CCCCN(CCCC)C(=S)SSC(=S)N(CCCC)CCCC,inactive,inactive,inactive,inactive,inactive,inactive,34.3 µM (active),inactive,inactive,
C=CC(C)(O)CCCC(C)CCCC(C)CCCC(C)C (stereo not drawn),inactive,inactive,inactive,inactive,inactive,inactive,inactive,inactive,inactive,inactive
Cc1oncc1C(=O)Nc1ccc(C(F)(F)F)cc1,inactive,inactive,inactive,inactive,inactive,inactive,inactive,inactive,inactive,inactive
CN1CCCN=C1/C=C/c1cccs1,inactive,inactive,inactive,inactive,inactive,inactive,inactive,inactive,inactive,inactive
CCC1(C)CC(=O)NC1=O (stereo not drawn),inactive,inactive,inactive,inactive,inactive,inactive,inactive,inactive,,
Cc1cc(C(=C2C=CC(=Nc3ccc(S(=O)(=O)O)cc3S(=O)(=O)O)C=C2)c2ccc(Nc3ccc(S(=O)(=O)O)cc3)cc2)ccc1N,inactive,inactive,inactive,inactive,inactive,inactive,inactive,inactive,,
C(=C\c1ccccc1)/CN1CCN(C(c2ccccc2)c2ccccc2)CC1,inactive,inactive,inactive,inactive,inactive,inactive,inactive,inactive,,
CC(=O)[C@H]1CC[C@H]2[C@@H]3C=CC4=CC(=O)CC[C@@]4(C)[C@@H]3CC[C@]12C,inactive,inactive,inactive,inactive,inactive,inactive,inactive,inactive,inactive,

# From PubChem BioAssay (Tox21)
